An excerpt weighted towards active compounds, which were near 3.6% of everything screened.
AmpC inh detg: inhibitors of E. coli AmpC beta-lactamase with detergent | AmpC hydrolysis of nitrocefin, absorbance 480 nm, 0.01% Triton | P00811 | AID 485294 | 370,000 compounds, 0.041% hits | Potency, µM (top dose mostly 114 µM), actives largely listed as inhibitors; also: nearly all actives have a fitted effect of over 25% in size
Target sequence (P00811 whole entry, looked up): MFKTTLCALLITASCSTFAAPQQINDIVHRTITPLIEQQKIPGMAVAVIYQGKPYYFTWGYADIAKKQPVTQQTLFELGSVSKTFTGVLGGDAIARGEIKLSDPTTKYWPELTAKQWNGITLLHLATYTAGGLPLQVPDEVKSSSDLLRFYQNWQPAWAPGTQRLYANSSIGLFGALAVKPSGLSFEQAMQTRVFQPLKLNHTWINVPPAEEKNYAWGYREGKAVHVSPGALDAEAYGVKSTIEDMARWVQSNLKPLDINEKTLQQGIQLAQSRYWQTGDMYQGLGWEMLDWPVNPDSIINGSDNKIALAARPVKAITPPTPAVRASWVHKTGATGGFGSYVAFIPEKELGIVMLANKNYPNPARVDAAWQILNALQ
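AmpC (5.3 nM in the dispensed reagent) in 20 mM phosphate pH 7.0 with 0.01% (detergent screen) or 0.0001% Triton X-100 was preincubated with compounds for 15 min at room temperature. Nitrocefin was then added from an 800 uM solution, and hydrolysis was followed at 480 nm.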
Sm TGR block: S. mansoni TGR enzyme inhibition; purified TGR, DTNB reduction, TNB absorbance 405 nm; 360,000 compounds, 3% hits; Q962Y6; Potency, µM (highest dose often 114 µM), most hits filed as inhibitors; AID 485364; also: nearly all actives have a fitted effect of over 60% in size
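TGR 20 nM + NADPH 100 uM (dispensed conc.), cpd preinc 15 min RT; start with NADPH (500 uM addition) then DTNB (15 mM addition). Kinetic TNB absorbance, 405 nm filter. Four-parameter Hill fit across titration.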
FBPA Giardia inh: Giardia lamblia aldolase inhibition | A8B2U2 | Potency, µM (top dose mostly 59.6 µM), hits mostly inhibitors | AID 2451 | 290,000 compounds, 0.71% hits | purified Giardia FBPA; also: nearly all actives have a fitted effect of over 55% in size
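40 nM FBPA preincubated 10 min at RT with compound (up to 57.5 uM final), then substrate plus GAPDH/TPI/NAD/arsenate coupling and diaphorase/resazurin added. Fluorescence read after 20 min at RT, 525/598 nm.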
AmpC no deterg: inhibitors of E. coli AmpC beta-lactamase without detergent. P00811. AmpC nitrocefin hydrolysis, absorbance 480 nm, 0.0001% Triton. Potency, µM (series often up to 57.1 µM), actives largely listed as inhibitors. 330,000 compounds, 0.52% hits. AID 485341; also: nearly all actives have a fitted effect of over 20% in size
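20 mM phosphate pH 7.0 + 0.01% (detergent screen) or 0.0001% Triton X-100; 5.3 nM AmpC reagent; cpd preinc 15 min RT; nitrocefin (800 uM stock) to start; A480 q20 s × 4 min; Activity was normalised to no-enzyme and no-compound control wells.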
Large screens that a line does not name were inactive. Calls follow the shape of the dose curve; as a rule, active = well fitted curve in the direction sought with a large enough effect; inconclusive = small, poorly fitted or top-dose-only effect, or another doubt; inactive = no such curve, though single readings can be large; an effect the other way counts as inactive or inconclusive.

O=C(NCCc1ccccc1)C(=O)NCC(c1ccco1)S(=O)(=O)c1cccs1 (stereo not given)	Sm TGR block 20µM (no result: FBPA Giardia inh, AmpC no deterg)
CCOC(=O)c1ccc(NC(=O)Nc2ncc(Cl)cc2Cl)cc1	Sm TGR block 40µM
Cc1ccc(-c2noc(C3CCCN(S(=O)(=O)c4ccc5ccccc5c4)C3)n2)o1 (stereo not given)	AmpC inh detg inconclusive, Sm TGR block 40µM
Cc1ccc(/C=C/C(=O)Nc2cc(=O)n(C)c(=O)n2C)o1	Sm TGR block 7.94µM, FBPA Giardia inh inconclusive
COc1ccc(CCN2C(=O)CC(Cc3ccc(C)cc3)C2=O)cc1OC (stereo not given)	none
CCc1ccc(C2c3c(-c4ccccc4)n[nH]c3C(=O)N2c2ccc(C(=O)O)cc2)cc1 (stereo not given)	none (no result: FBPA Giardia inh, AmpC no deterg)
COc1ccc(-c2csc(NC(=O)c3ccc(S(=O)(=O)N4CCc5ccccc5C4)cc3)n2)cc1	AmpC inh detg inconclusive, AmpC no deterg 8.91µM
COc1cc(NC(=O)CCS(=O)(=O)c2nc(-c3cccs3)cc(C(F)(F)F)n2)cc(OC)c1OC	Sm TGR block inconclusive (no result: FBPA Giardia inh)
O=C(CCS(=O)(=O)c1ccc(Br)cc1)Nc1cc(F)ccc1F	Sm TGR block 13µM
Cc1ccc(CN2CCSc3ccc(C(=O)N4CCN(c5cc(C)ccc5C)CC4)cc32)cc1	none (no result: FBPA Giardia inh, AmpC no deterg)
COCC(=O)Nc1nc2n(n1)C(c1ccc(Cl)cc1)CC(c1ccc(OC)cc1)N2 (stereo not given)	AmpC inh detg inconclusive, Sm TGR block 25µM
Cc1ccc(C)c(S(=O)(=O)Nc2ccc(S(=O)(=O)Nc3ncccn3)cc2)c1	none (no result: FBPA Giardia inh)
N#C/C(=C\c1ccco1)C(=O)Nc1ccc(S(N)(=O)=O)cc1	AmpC inh detg inconclusive
CCN(CC(=O)Nc1ccccc1OC)CC(=O)Nc1ccccc1C(F)(F)F	AmpC inh detg inconclusive
O=C(CN(C(=O)c1csnn1)c1ccc(F)cc1)NCc1ccc2c(c1)OCO2	none (no result: FBPA Giardia inh)
CC(=O)c1c(C)nn(CC(O)COc2ccc3ccccc3c2)c1C (stereo not given)	none
O=C(CCS(=O)(=O)c1nc(-c2cccs2)cc(C(F)(F)F)n1)Nc1cccc(O)c1	Sm TGR block 32µM (no result: FBPA Giardia inh, AmpC no deterg)
CCOc1ccccc1C1C(C(N)=O)=C(C)Nc2nc(-c3cccc(C)c3)nn21 (stereo not given)	Sm TGR block 40µM
COc1ccc(NC(=O)C2CC(=O)n3cnnc3S2)cc1 (stereo not given)	Sm TGR block 0.28µM, FBPA Giardia inh inconclusive
CCOc1ccc(C(=O)NCC(=O)OCc2cc(C(C)=O)ccc2OC)cc1	Sm TGR block 7.1µM
COC(=O)CCCNC(=O)CC1C(=O)NCCN1Cc1ccoc1 (stereo not given)	Sm TGR block 45µM
O=S(=O)(Nc1ccc2nc(C(F)(F)F)[nH]c2c1)c1ccccc1	none
CCCCNC(=O)CS(=O)Cc1nc(-c2cccs2)oc1C (stereo not given)	AmpC inh detg inconclusive, Sm TGR block 6.3µM
Cc1ccc(NC(=O)/C=C/c2ccc(C)o2)c(C)c1	Sm TGR block 7.9µM (no result: FBPA Giardia inh, AmpC no deterg)
C/C(=N\NC(=O)c1ccc(COc2ccccc2)cc1)c1ccncc1	none
Cc1ccc(/C=C/C(=O)Nc2cccc3cccnc23)o1	AmpC inh detg inconclusive, Sm TGR block inconclusive
CCCCCCC1CCC(C(=O)N2CCOCC2)CC1 (stereo not given)	none
CCCC(=O)Nc1ccc(C(=O)COC(=O)c2cc(C)oc2C)cc1	Sm TGR block inconclusive (no result: FBPA Giardia inh)
COc1ccc(-c2cc(N)n(S(=O)(=O)c3c(F)c(F)c(F)c(F)c3F)n2)cc1OC	AmpC inh detg inconclusive, Sm TGR block 2.5µM
CCOc1cc(C=O)ccc1O	none (no result: AmpC inh detg, Sm TGR block, FBPA Giardia inh)
